MARV entry inh – inhibitors of Marburg virus binding or cell entry | Marburg virus pseudotyped entry inhibition, cell reporter | Potency, µM (titrated, usually from 37.8 µM), usual class: inhibitors | hit rate 1.8% among 300,000 | AID 540276; calls by dose curve; tested in HEK293 cells
LASV entry inh – blocks Lassa virus binding to or entry into cells. Lassa virus pseudotype entry inhibition, cell reporter. Potency, µM (doses to about 37.9 µM), hits mostly inhibitors. hit rate 1.2% among 300,000; calls by dose curve; tested in HEK293 cells; note: nearly all actives have a fitted effect of over 50% in size
HCV inh – inhibitors of hepatitis C virus infection. Huh7.5.1 HCVcc-Cre infection, luciferase reporter, 44 h. Potency, µM (doses to about 41.8 µM), actives largely listed as inhibitors. hit rate 3.4% among 340,000. AID 651820; active = well fitted inhibition curve with a large enough effect; inconclusive = small, poorly fitted or top-dose-only effect, or another doubt; inactive = no such curve, though single readings can be large or run the other way
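Antiviral activity was scored by luciferase reporter output from cells infected with HCVcc-Cre (~0.5 moi) in presence of compound, 44 h infection period, cells seeded 1,000/well 4 h prior.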
HCMV inh – blocks human cytomegalovirus replication; HFF cells, HCMV-luciferase reporter, 72 h; active compounds read low; activity change, negative = inhibition, % at 57.5 µM; hit rate 4.5% among 410,000; in the data active = activity change below about -60%; inconclusive = no clear call, values can overlap the other calls; inactive = above about -39%
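Cell-based, HFFs, 1000 cells/well, 16 h 37C; cpds in DMSO + HCMV-luc, MOI 1 PFU/cell; 72 h 37C; OneGlo luminescence after 5 min RT; norm. to buffer vs Salinomycin 10uM.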
FMDV antiviral – foot and mouth disease virus antiviral activity; AID 1159524; hit rate 1.2% among 410,000; Potency, µM (series often up to 57.9 µM), hits mostly inhibitors; FMDV antiviral cell-based qHTS; calls by dose curve; tested in HEK293T cells; note: read-out not given here; nearly all actives have a fitted effect of over 45% in size
A number is an active result; - = inactive; ? = inconclusive; . = no result given. Rows were chosen to be rich in hits. Some 7.9% of all compounds tested hit in one or more screens of this group.

SMILES	MARV entry inh	LASV entry inh	HCV inh	HCMV inh	FMDV antiviral
COC(=O)c1[nH]c2ccccc2c1NC(=O)c1ccccc1F	.	.	12.6µM	-	-
CC(C)NS(=O)(=O)c1ccc(CCC(=O)Nc2cc(Cl)ccc2Oc2ccccc2)cc1	?	?	6.31µM	.	?
COc1cccc(CN2CCC(c3nnc(SCC4CCCO4)n3C)CC2)c1O (stereo not drawn)	.	.	.	.	-
Cc1ccc(NC(=O)Cn2c(-c3nonc3N)nc3ccccc32)cc1C	.	-	.	-	-
Cc1ccc(NC(=O)Cn2nnc(C(=O)NCCc3ccccc3)c2N)cc1C	.	-	.	-	-
Cc1cc(C)c2c(CCl)cc(=O)oc2c1	?	?	-	-95.2	28.2µM
Cc1ccc(C(=O)c2cn(Cc3cc(C)ccc3C)c3nc(C)ccc3c2=O)cc1	7.1µM	?	.	-	-
COc1cc(C(=O)OCC(=O)NC2CCCC2)cc(NC(=O)c2ccco2)c1OC	-	-	-	-	-
Cc1ccccc1N1CC(C(=O)O)CC1=O (stereo not drawn)	-	-	?	-85	-
COc1cccc(C(=O)COc2cccc(NC(=O)c3cccc([N+](=O)[O-])c3)c2)c1	?	?	8.91µM	?	28.2µM
CN(C(=O)c1cncc(Br)c1)C1C2CC3CC(C2)CC1C3 (stereo not drawn)	-	-	-	-	-
CCN(CC(=O)NCc1ccc(Cl)cc1)C(=O)c1oc2ccccc2c1C	?	-	-	-	-
CC(=O)N1c2ccc(S(=O)(=O)N3CCCCC3)cc2CC1C(=O)Nc1ccc(F)cc1C (stereo not drawn)	?	-	-	-79	-
O=C1CCCCc2sc(Br)c([N+](=O)[O-])c2N1	-	-	?	-	?
COc1cc(=O)n2c(c1C(=O)N(C)Cc1nccs1)CCN(Cc1cc3ccccc3s1)CC2	.	.	.	.	-
O=[N+]([O-])c1nn(-c2ccc3c(c2)OCCO3)n(O)c1=Nc1ccccc1	1.5µM	7.1µM	?	-95	7.9µM
Cc1ccc(NC(=O)[C@@H](NC(=O)c2cccc(S(=O)(=O)N3CCOCC3)c2)C(C)C)cc1C	?	-	10µM	-	-
O=C(CSc1nnc(SCc2ccccc2)s1)N/N=C/c1c[nH]c2ccccc12	?	-	-	-	-
CCN(CC(=O)Nc1c(C(=O)OC)[nH]c2ccc(Cl)cc12)c1ccc2c(c1)OCO2	?	13µM	11µM	-	-
CCCCn1nnnc1C(c1cc2ccccc2o1)N1CCN(c2ccccc2F)CC1 (stereo not drawn)	.	.	.	-	-
CCN(c1ccccc1)S(=O)(=O)c1ccc(Cl)c(NC(=O)CSc2ncn[nH]2)c1	-	-	?	-101	-
CCc1cccc(CC)c1NC(=O)c1cccc(NC(=O)c2ccccc2)c1	?	-	?	-67	-
CC1N=C2C(=O)OC3C=CC=CC3=C2N1c1ccccc1 (stereo not drawn)	-	.	.	.	.
CCOC(=O)c1c(-c2ccc(Br)cc2)csc1NC(=O)c1ccc(C(C)(C)C)cc1	.	-	.	-	-
COc1ccc(NCc2cccnc2)cc1	-	-	-	-86.2	-
SMILES	MARV entry inh	LASV entry inh	HCV inh	HCMV inh	FMDV antiviral
COc1ccc(/C=C2\SC(=O)N(CCCC(=O)Nc3cc(Cl)ccc3C(=O)O)C2=O)cc1	1.3µM	0.4µM	-	-93	0.28µM
CCOC(=O)C1CCCN(C(=O)c2ccc(NC(=O)c3nsc4ccccc34)cc2)C1 (stereo not drawn)	.	?	.	-	-
C[n+]1c2ccccc2nc2ccc(NCCO)cc21	?	?	14µM	-81	?
C/C(CCN1CCCc2nc(C)c(C)cc21)=N\OC[C@@H](O)[C@H]1O[C@@H]2OC(C)(C)O[C@@H]2[C@H]1O	-	.	.	.	.
Cc1ccccc1CS(=O)(=O)c1ncc(Cl)c(C(=O)Nc2ccc(F)cc2)n1	.	.	-	-98	?
CC(C)Oc1ccc(CN2CCC(n3nccc3NC(=O)C3CC3)CC2)cc1	-	-	-	-70.0	-
Cc1cc(N/N=C/c2cccc(F)c2)nc(NCc2ccccc2)n1	16µM	?	-	-	-
Cn1cccc1C(=O)NC(=O)COC(=O)c1ccc(S(C)(=O)=O)c([N+](=O)[O-])c1	?	?	?	.	32µM
Cc1nc2cnc(N(C)C)nc2n(CCc2ccccc2)c1=O	.	.	.	.	-
COc1cc(CNc2ncnc3c2ncn3[C@H]2CN(Cc3ccncc3)C[C@@H](CO)O2)cc(OC)c1OC	.	.	.	-	?
COc1cccc(C(=O)Oc2c(Br)cc(Br)cc2/C=N/NC(=O)c2cc(C)[nH]n2)c1	.	.	?	-97	-
COc1ccccc1Nc1c2ccccc2nc2ccccc12	?	?	10µM	-99	?

High-throughput results: PubChem, National Center for Advancing Translational Sciences (NCATS)
